Laboratory results reported in PubChem BioAssay AID686979 (National Center for Advancing Translational Sciences (NCATS), 2013).
Several values for one entry are separate records, joined by “and”; a condition that tells them apart may be missing. Equal entries are not always repeated. Out of some 420,000 compounds screened, about 50,000 (12%) were called active. Inconclusive results (about 26%) are left out. Calls come from the whole dose curve; as a rule, active = well fitted inhibition curve with a large enough effect; inconclusive = small, poorly fitted or top-dose-only effect; inactive = flat fitted curve, though single readings scatter. The entries come from a sample that favours actives as a whole. A call without a number means that no potency is given here.

Experiment: qHTS for Inhibitors of human tyrosyl-DNA phosphodiesterase 1 (TDP1): qHTS in cells in presence of CPT; note: nearly all actives have a fitted effect of over 55% in size
Details: chicken DT40 Tdp1-/-;hTDP1 cells + 20 nM CPT, ATP luminescence, 48 h; series mostly up to 46.2 µM
Text: Human tyrosyl-DNA phosphodiesterase 1 (TDP1) is a novel repair gene, and we propose to use it as a new target for anticancer drug development. TDP1 is not an essential protein, but under treatment with topoisomerase I poison (camptothecin: CPT), TDP1 works as a critical factor for cell survival. To directly identify novel TDP1 inhibitors active in a cellular environment, we have knocked-out the Tdp1 gene in chicken DT40 cells (Tdp1-/-) and generated a complemented counterpart cells that contains a stable transfection of the human TDP1 gene (Tdp1-/-;hTDP1 cells). For the primary screen, Tdp1-/-;hTDP1 cells will be exposed to small molecules in the presence or absence of CPT, and their growth kinetics will be evaluated after 48 hours by measuring ATP activity. […] The hit compounds will then be evaluated in the presence or absence of CPT using Tdp1-/- cells. […] In tertiary assays, biochemical gel-based assays will be used to assess whether the hit compounds specifically target TDP1. To this end, we have screened this cell line against the MLSMR in two primary screens. In one screen we add CPT and in the other we screen in the absence of CPT; this AID represents the screen where CPT was present. NIH Chemical Genomics Center [NCGC] NIH Molecular Libraries Probe Centers Network [MLPCN] MLPCN Grant: MH095538 Assay Submitter (PI): Yves Pommier, NCI
DT40-hTDP1 cells with 20 nM Camptothecin (add 20 microL of 1 mM CPT stock in 1 L of cell culture medium) were dispensed at 400 cells/5microL/well in tissue culture treated 1536-well white wall/solid bottom assay plates (Greiner Bio-One North America, NC, U.S.A.) using a Multidrop Combi 8 channel dispenser (Thermo Fisher, Waltham, MA, USA). 23 nL compounds and controls were transferred using the pin tool (Kalypsys, San Diego, CA, USA) to the assay plates. The assay plates were then incubated at 37 masculineC for a minimum 48 hr. Three microL of Cell Titer Glo solution was added to the plates and incubated at RT in dark for 30 min. Luminescence was read using ViewLux (Perkin Elmer) with 1 sec exposure slow speed, high gain and 2x binning.
Potency is the fitted concentration of half-maximal effect.

| Structure (SMILES) | Potency | activity change, negative = growth inhibition |
| --- | --- | --- |
| CCOC(=O)C1=C(C)OC(N)=C(C(=O)OC)C12C(=O)Nc1ccc(Br)cc12 (stereo not drawn) | inactive |  |
| CCOC(=O)CC(SP1(=S)OCC2(CCCCO2)C(C2CCCCO2)O1)C(=O)OCC (stereo not drawn) | inactive |  |
| CN1CCN(/N=C/c2c[nH]c3ccccc23)CC1 | inactive |  |
| COC1CC(OC2CC[C@@]3(C=O)C4CC[C@]5(C)C(C6=CC(=O)OC6)CC[C@@]5(O)C4CC[C@]3(O)C2)OC(C)C1O (stereo partly drawn) | 1.3 µM (active) |  |
| Cn1cc(/C=C/c2nc3ccccc3c(=O)n2-c2ccccc2)c2ccccc21 | 10.3 µM (active) |  |
| CC(C)c1c(CN(C)C(C)Cc2ccccc2)n(C)n(-c2ccccc2)c1=O (stereo not drawn) |  | 18.3% [at 21.1 µM] (inactive) |
| CN1CCN(Cc2ccc(OC(F)(F)F)cc2)CC1 | inactive |  |
| C#C[C@]1(OC(=O)CCCCCC)CC[C@H]2[C@@H]3CCC4=CC(=O)CC[C@@H]4[C@H]3CC[C@@]21C | inactive |  |
| COCCNC(=O)CN1C2CCC1CC(O)(c1cccnc1)C2 (stereo not drawn) | inactive |  |
| CN(C)CC1Oc2ccccc2OC1(O)c1ccccc1 (stereo not drawn) | 2.06 µM (active) |  |
| CNC(=O)N(C)c1nnc(C(C)(C)C)s1 | inactive |  |
| CC(C)(C)c1ccc(S(=O)(=O)Nc2ccc(O)c(Sc3nc4ccccc4s3)c2)cc1 | 18.4 µM (active) |  |
| COc1cc(C2c3cc4c(cc3C(O)C3COC(=O)C23)OCO4)cc(OC)c1OC (stereo not drawn) | 44.7 nM (active) and 13 nM (active) |  |
| CC(=C1C(=O)c2ccccc2C1=O)N1CCN(CCN=Cc2c(O)n(C)c(=O)n(C)c2=O)CC1 | inactive |  |
| COC(=O)N(c1ccc(OC)cc1)P1(=S)OCCC(C)O1 (stereo not drawn) | 14.6 µM (active) |  |
| COC(=O)C1=C(c2ccc(F)cc2OCc2ccccc2)C[C@@H]2CC[C@H]1N2C(=O)NCc1ccc(Cl)cc1 | 20.6 µM (active) |  |
| Cc1nc2ccccc2c(=O)n1-c1ccc(Cl)cc1Cl | 13 µM (active) |  |
| O=c1c2ccccc2[nH]c(=S)n1-c1cccc(Cl)c1 | inactive |  |
| CC1N=C(N)OC1c1ccccc1 (stereo not drawn) |  | -27.9% [at 92.5 µM] (inactive) |
| CCC1(C)CC(CCNCc2ccc(N(C)C)cc2)(c2ccc(F)cc2)CCO1 (stereo not drawn) | 16.4 µM (active) |  |
| COC(=O)C1=C(c2cc3ccccc3s2)C[C@@H]2CC[C@H]1N2C(=O)NCCO | inactive |  |
| O=C(Cc1ccc(Cl)cc1)NCCN1CCN(C(=O)Cc2ccc(Cl)cc2)CC1 | inactive |  |
| Cc1ccc(Cn2c(C)c3cnn(CC(=O)N4CCC5(CC4)OCCO5)c(=O)c3c2C)cc1 | 20.6 µM (active) |  |
| Cc1ccc(C(C)C)c(OCC(=O)N2CCN(CC(=O)N3CCOCC3)CC2)c1 | inactive |  |
| COc1ccc(C)cc1N(CC(=O)N1CCC(C)CC1)S(=O)(=O)c1ccc(C)cc1 | 18.4 µM (active) |  |

| Structure (SMILES) | Potency | activity change, negative = growth inhibition |
| --- | --- | --- |
| CCCCC/C=C\C/C=C\C/C=C\CCCCCCC(=O)NCCO |  | 0.621% [at 4.12 µM] (inactive) |
| CCCCCCCCCCCCn1ccc(=N)cc1 | 0.461 µM (active) |  |
| C=CCN1C(=O)NC(=O)/C(=C/c2ccc(OCC(=O)Nc3ccc(C)cc3)cc2)C1=O | inactive |  |
| CCN(CC)CCOC(=O)c1cc2cc(COC)ccc2o1 | inactive |  |
| Cc1ncsc1CCCl | inactive |  |
| CCOc1cccc(=NC2CCCCC2)c2c(C)[nH]c(C)c12 | 5.8 µM (active) |  |
| Cc1nn(Cc2ccccc2Cl)c(Cl)c1C(=O)OC(C(=O)NC(N)=O)C(C)C (stereo not drawn) | inactive |  |
| Cn1c(O)c(C=NCCN2CCNCC2)c(=O)n(C)c1=O | inactive |  |
| CCN1CC2C3CCC(C)(O3)C2C1 (stereo not drawn) | inactive |  |
| COc1c(O)ccc2c1-c1c3c(cc4c1C(C2)N(C)CC4)OCO3 (stereo not drawn) | inactive |  |
| CCOC(=O)[C@]12Cc3ccccc3[C@H]1N(C1CCCCC1)C(=O)c1cc(OC)ccc12 | 2.91 µM (active) |  |
| C=C(C)C1(CCCC)C(=O)NC(=S)NC1=O | inactive |  |
| CC(C)c1ccc(OCC(=O)N2CCN(C)CC2)c(Br)c1 | inactive |  |
| C/C(CCc1c[nH]c2ccccc12)=N\O | inactive |  |
| N#Cc1c(Cl)c(Cl)c(Cl)c(C#N)c1Cl | 178 nM (active) and 651 nM (active) |  |
| O=C(COc1ccc2ccccc2c1)N1CCN(Cc2ccncc2)CC1 | inactive |  |
| c1ccc(CC2CCCCN2)cc1 (stereo not drawn) | inactive |  |
| CC1(C)C(c2ccccc2)=NC(c2cccnc2)=[N+]1[O-] | inactive |  |
| Cn1c(O)c(C=NCCCC(=O)O)c(=O)n(C)c1=O | inactive |  |
| O=c1c2ccccc2nc(/C=C/c2ccco2)n1-c1ccccc1O | 14.6 µM (active) |  |
| COc1cc(Cl)ccc1Nc1ncc(C(=O)N2CCN(c3ccccc3OC)CC2)c2ccccc12 | 14.6 µM (active) |  |
| CCOP(=O)(OCC)C(O)c1ccc(OC)cc1OC (stereo not drawn) | inactive |  |
| CC[N+](CC)(CC)CCCCCCCCCC[N+](CC)(CC)CC | inactive |  |
| COC(=O)C1=C(c2ccc(Cl)c(C(F)(F)F)c2)C[C@@H]2CC[C@H]1N2C(=O)NC1CC1 | 14.6 µM (active) |  |
| Cc1cc(C=C2C(=O)NC(=O)NC2=O)c(C)n1-c1ccncc1 | inactive |  |

| Structure (SMILES) | Potency | activity change, negative = growth inhibition |
| --- | --- | --- |
| CC(C)Nc1nc(Cl)nc(NC(C)C)n1 | inactive |  |
| O=c1[nH]c(=S)n(C2CC2)c(O)c1/C=N/N1CCOCC1 | inactive |  |
| O=C1NC(=O)C(CCOc2ccccc2)(CCc2ccccc2)C(=O)N1 | inactive |  |
| COc1ccccc1C1=NCc2nnc(CSC)n2-c2ccc(Cl)cc21 | inactive |  |
| CSc1ccc(C(=O)C2CCCN(Cc3ccn[nH]3)C2)cc1 (stereo not drawn) | inactive |  |
| CCC/C(=N\O)c1c[nH]c2ccccc12 | inactive |  |
| CC(=CCOc1ccc2ccc(=O)oc2c1)C1=CC(=O)C(C)(C)O1 | 5.8 µM (active) |  |
| CC[C@H]1CN2CCc3cc(OC)c(OC)cc3[C@@H]2C[C@@H]1C[C@H]1NCCc2cc(OC)c(OC)cc21 | 188 nM (active) and 146 nM (active) |  |
| CC(C)n1c(=O)c(C=Nc2ccc(Br)cc2)c(O)n(Cc2ccco2)c1=O | inactive |  |
| CCCCC(=O)N/N=C/c1c(O)n(CC)c(=S)n(CC)c1=O | 18.4 µM (active) |  |
| CCN1CCN(Cc2cc(OC)c3c(c2)OCO3)CC1 | inactive |  |
| COc1ccc2c(c1O)-c1cccc3c1[C@@H](C2)N(C)CC3 | inactive |  |
| O=C1NCN(c2ccccc2)C12CCN(C(c1cccs1)c1nnnn1C1CCCCC1)CC2 (stereo not drawn) | 16.4 µM (active) |  |
| CCN(CC)C(=O)c1ccc(NC(=O)c2cc(-n3cnnc3)ccc2Cl)cc1 | inactive |  |
| N#CC(C#N)=Cc1cc(O)c(O)c([N+](=O)[O-])c1 | inactive |  |
| c1ccc2sc(C3CCCNC3)nc2c1 (stereo not drawn) | inactive |  |
| N#CC1=C(N)Oc2c(c(=O)oc3ccccc23)C1c1ccccc1OC(=O)c1cccs1 (stereo not drawn) | 18.4 µM (active) |  |
| CCC(=O)CC(c1ccc([N+](=O)[O-])cc1)c1c(O)c2ccccc2oc1=O (stereo not drawn) | inactive |  |
| CC1CNCCN1c1ccc(Cl)cc1 (stereo not drawn) | inactive |  |
| COP(=O)(OC)C(NC(=O)c1ccc(C)cc1)C(Cl)(Cl)Cl (stereo not drawn) | inactive |  |
| CCOc1ccc(CN(CCCl)CCCl)cc1C(=O)OC | 4.11 µM (active) |  |
| COc1ccc(NC(=O)N2Cc3ccccc3-n3nncc3C2)cc1 | inactive |  |
| CN(C)C1C(=O)C(C(N)=O)=C(O)[C@@]2(O)C(=O)C3=C(O)c4c(O)cccc4[C@@](C)(O)C3C[C@@H]12 (stereo partly drawn) | 21.1 µM (active) |  |
| CC(=O)OC1C2(CC3N4C(=O)C5(CO)SSC4(CC31O)C(=O)N5C)OC(C)C(C)(C)C2=O (stereo not drawn) | 0.146 µM (active) |  |
| NS(=O)(=O)c1ccc(CCNC(=O)c2ccc(Cl)c(S(=O)(=O)N3CCCCCC3)c2)cc1 | 20.6 µM (active) |  |

| Structure (SMILES) | Potency | activity change, negative = growth inhibition |
| --- | --- | --- |
| NC(=O)Nc1cccc(C(F)(F)F)c1 | inactive |  |
| NC(=O)Cn1cc(C(=O)c2ccccc2F)c2ccccc21 | inactive |  |
| O=C(N/N=C/c1c(O)n(C2CC2)c(=S)[nH]c1=O)c1ccccc1 | inactive |  |
| c1ccc(C(CN2CCCCC2)c2ccccc2)cc1 | inactive |  |
| c1csc(CN2CC3(CCNCC3)C2)n1 | inactive |  |
| OC1/C(=C/c2ccc(C(F)(F)F)cc2)N2CCC1CC2 (stereo not drawn) | inactive |  |
| Cn1c(O)c(C=Nc2ccc3c(c2)CCC3)c(=O)n(C)c1=O | inactive |  |
| NCCc1ccc(S(=O)(=O)F)cc1 | inactive |  |
| c1ccc(CCN2CCC3(CC2)OCCO3)cc1 | inactive |  |
| COC(=O)C1=C(c2ccc(-c3ccccc3)c(F)c2)C[C@@H]2CC[C@H]1N2C(=O)NCc1ccc(F)cc1 | 16.4 µM (active) |  |
| CCOC(=O)c1c(N)n(CCN2CCOCC2)c2nc3ccccc3nc12 | inactive |  |
| COc1ccc2[nH]cc(CCNCc3ccc(Br)cc3)c2c1 | 13 µM (active) |  |
| Cc1cccc(-n2c(O)c(C=NC34CN5CN(CN(C5)C3)C4)c(=O)[nH]c2=O)c1 | inactive |  |
| COc1cccc(OC)c1C(=O)NC(=S)N1C[C@H]2C[C@H](C1)c1cccc(=O)n1C2 | inactive |  |
| Nc1ccc(Cc2ccc(N)c(Cl)c2)cc1Cl | inactive |  |
| Oc1ccc2c3c1OC1[C@H](O)CC[C@@]4(O)[C@@H](C2)N(CC2CC2)CC[C@]314 (stereo partly drawn) | inactive |  |
| CCc1nnc(NS(=O)(=O)c2ccc(N=Cc3c(O)n(-c4ccccc4)c(=O)[nH]c3=O)cc2)s1 | inactive |  |
| COC(=O)CN(CCCl)P1(=O)OCCCN1CCCl (stereo not drawn) | inactive |  |
| Cc1nc2ccc(N3CCN(C)CC3)cc2nc1C | inactive |  |
| Cc1cc(OCc2cc(C(=O)O)oc2C)c2c3c(c(=O)oc2c1)CCCC3 | inactive |  |
| CC1(C)OC[C@@H](COC(=O)CCc2ccc(OC[C@@H](O)CNCCNC(=O)N3CCOCC3)cc2)O1 | inactive |  |
| CC(=O)OC1C2CCC3C1(CC(O)[C@@]1(O)[C@@H](CC(O)C1(C)C)[C@]3(C)O)C[C@@]2(C)O (stereo partly drawn) | inactive |  |
| CN(C)C(=O)Oc1ccc2c(c1)O/C(=C\c1ccccc1)C2=O | inactive |  |
